The text below walks through data of PubChem BioAssay AID1347419 (Sanford-Burnham Center for Chemical Genomics, 2020).

Out of some 99,000 compounds screened, about 820 (0.83%) were called active. The sample as a whole holds a higher share of actives than the screen did. Values without a mark were called inactive.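 The calls were made as follows: active = Z-score of -3 or lower, scaled per plate to the spread of control and sample wells; inactive = z-score above -3.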

Sequence of Protein-tyrosine kinase 2-beta (Homo sapiens) (Q14289 whole entry, looked up): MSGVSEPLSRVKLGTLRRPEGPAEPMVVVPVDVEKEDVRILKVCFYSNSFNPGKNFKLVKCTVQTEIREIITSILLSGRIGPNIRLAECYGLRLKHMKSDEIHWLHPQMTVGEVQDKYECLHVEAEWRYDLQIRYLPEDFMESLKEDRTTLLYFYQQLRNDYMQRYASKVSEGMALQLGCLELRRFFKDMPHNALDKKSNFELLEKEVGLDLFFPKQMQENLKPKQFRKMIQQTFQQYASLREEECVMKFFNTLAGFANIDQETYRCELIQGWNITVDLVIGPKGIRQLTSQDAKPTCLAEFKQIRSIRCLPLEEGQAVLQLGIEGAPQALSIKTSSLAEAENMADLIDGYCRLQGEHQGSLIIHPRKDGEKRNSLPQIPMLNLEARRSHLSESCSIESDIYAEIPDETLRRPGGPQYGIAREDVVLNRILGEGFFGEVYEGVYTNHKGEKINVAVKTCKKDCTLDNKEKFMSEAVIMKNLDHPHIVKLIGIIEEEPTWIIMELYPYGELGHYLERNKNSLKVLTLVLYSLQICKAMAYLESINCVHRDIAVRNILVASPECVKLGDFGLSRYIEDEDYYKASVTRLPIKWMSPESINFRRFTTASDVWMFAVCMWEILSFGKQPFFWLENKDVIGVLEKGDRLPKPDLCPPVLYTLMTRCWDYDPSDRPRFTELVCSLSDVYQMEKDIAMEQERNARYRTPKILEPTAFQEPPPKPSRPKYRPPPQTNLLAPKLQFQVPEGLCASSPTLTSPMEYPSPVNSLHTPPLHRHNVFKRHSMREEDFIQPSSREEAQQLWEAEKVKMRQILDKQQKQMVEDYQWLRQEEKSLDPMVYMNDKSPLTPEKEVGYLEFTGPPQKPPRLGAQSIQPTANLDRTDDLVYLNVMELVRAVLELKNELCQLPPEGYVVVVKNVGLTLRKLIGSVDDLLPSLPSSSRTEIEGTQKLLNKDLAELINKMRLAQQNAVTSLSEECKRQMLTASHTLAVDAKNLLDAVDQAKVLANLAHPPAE

The experiment addresses Protein-tyrosine kinase 2-beta (Homo sapiens) (UniProt Q14289). The experiment is described as follows: antagonists of Pyk2 self-association, primary screen, Q293 cells, FERM NanoBiT luminescence, HTS (AID 1347419).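 Also: the deposit names both 25 µM and 10 µM; negative z-score means lost luminescence so less FERM oligomerization.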 Also noted: dose or concentration left out as unconfirmed. The following applies: hits give low values.
Take `COc1ccc(N(CC(=O)N/N=C/c2cccs2)S(=O)(=O)c2ccc(OC)c(OC)c2)cc1`: the z-score is -2.54.
To `CC(C)(C)C1C/C(=C/c2ccco2)C(=O)/C(=C/c2ccco2)C1` (stereo not drawn) belongs 0.6; to `Cc1ccccc1NC(=O)c1ccccc1NS(=O)(=O)c1cccc2cccnc12`, -1.55.
As for `CS(=O)(=O)N(Cc1ccc(Cl)cc1)c1ccc(C(=O)NCCSCc2ccco2)cc1`, the z-score was 0.47.
To `O=C(COC(=O)c1ccccc1SCC(=O)NC1CCCCC1)NC1CCCCC1` belongs 1.77.
On to `N#Cc1c(/N=C/N2CCCC2)oc(-c2ccccc2)c1-c1ccccc1`, for which the z-score is -2.56.
Turning to `CC(C)(C)C1CCC(=NNC(=O)c2cc(-c3ccccc3)n[nH]2)CC1` (stereo not drawn), the z-score is 0.56.
As for `COc1ccc(-c2cc(C(F)(F)F)nc(SCC(=O)Nc3ccc4c(c3)OCO4)n2)cc1OC`, the z-score was -0.25.
For `Brc1ccc(-c2nnc(-c3ccccc3)o2)o1`, the z-score was -0.77.
`CN(C)c1cc[n+](Cc2ccccc2)cc1`: the z-score is 0.16.
To `O=C(Nc1ccc2c(c1)OCCO2)c1ccc(Cl)c(S(=O)(=O)N2CCCCC2)c1` belongs -3.16 (active); to `Cc1ccccc1-n1c(SCC(=O)NCc2cccs2)nnc1-c1ccncc1`, -0.72.
To `O=C(CNCc1ccc(F)cc1)Nc1ccccc1-c1ccccc1` belongs -0.24; to `O=C(Nc1ccc(-c2nnc(-c3ccccc3)o2)cc1)c1ccc(Br)o1`, 0.72.
To `CCOc1cc(-c2cc(-c3ccc(OC)cc3)nc(N)c2C#N)ccc1O` belongs -3.73 (active); to `S=C1Nc2cc(Cl)ccc2Sc2ccccc21`, -0.5; to `O=C(/C=C/c1ccccc1)c1ccoc1`, 2.22.
Consider `CC(=O)CCC(=O)c1ccc2ccccc2c1`, for which the z-score is 1.48.
To `C=CCNC(=O)c1ccccc1NC(=O)c1ccc(Cl)c(S(=O)(=O)Nc2cccc(C)c2C)c1` belongs -3.05 (active).
To `Cc1ccc(C(=O)N2CC(=O)Nc3ccccc32)o1` belongs -0.11; to `COCCCNC(=O)CNC(=S)N(Cc1cc(OC)c(OC)c(OC)c1)C1CCCC1`, 0.81.
Take `Cc1cc(C)c2[nH]c(=O)c(C(c3nnnn3Cc3ccc4c(c3)OCO4)N3CCCC3)cc2c1` (stereo not drawn): the z-score was 0.33.
To `CC1=NN(Cc2ccccc2)C(=O)/C1=C/c1ccc(N(C)C)cc1` belongs -1.29.
For the compound `Cc1ccc(NC(=O)NC(=O)CSc2nnc(-c3ccc(OC(F)F)cc3)n2N)c(C)c1`, the z-score was -0.1.
To `O=C(CSC(=S)N1CCOCC1)c1ccccc1` belongs 0.14; to `COc1ccc(CCn2nnnc2C(c2ccccc2)N2CCN(C)CC2)cc1OC` (stereo not drawn), 0.7.
To `Cc1cc2c(c(=O)n1Cc1ccco1)C(c1ccccc1)C(C#N)=C(N)O2` (stereo not drawn) belongs 1.13; to `Cc1ccc(OCC(=O)OC(C)CN(C)Cc2ccccc2)cc1` (stereo not drawn), 2.87; to `Cn1c(=O)c2cn(-c3cccc4ccccc34)cc2n(C)c1=O`, -3.24 (active).
`Cc1ccc(O)c(CCc2ccccc2)n1`: the z-score was 0.72.
As to `O=C(CCN1C(=O)c2ccccc2C1=O)Nc1ccncc1`, the z-score was 0.81.
To `CC(=O)Nc1ccc(SCC(=O)Nc2ccccc2Oc2ccccc2)cc1` belongs -1.74; to `NC(=O)CCC(NS(=O)(=O)c1ccc(Cl)cc1)C(=O)NCc1ccccc1Cl` (stereo not drawn), -0.26.
To `Cc1cccc(-n2c(SCC(N)=O)nc3c(c2=O)C2(CCCCC2)Cc2ccccc2-3)c1` belongs 1.27; to `CC(=O)Cc1nsc(NC(=O)c2csc3c2CCCC3)n1`, -1.89; to `O=C(Nc1ccccc1N1CCN(C(=O)c2ccccc2)CC1)c1ccc2c(c1)OCO2`, -3.44 (active).
To `CN(C)CCCNC(=S)NCc1ccc(Cl)cc1` belongs 0.46; to `COc1ccc(-c2csc(NC(=O)CCCc3cccs3)n2)cc1`, 0.83; to `CCOc1ccc(NC(=O)CSc2nc3ccccc3c(=O)n2Cc2cccs2)cc1`, 0.79.
Take `Cc1cc(OCCN2CCCC2)cc(C(C)C)c1`: the z-score is 1.27.
To `CC1(C)Cc2cccc(OCC(=O)N3CCN(c4ccc([N+](=O)[O-])cc4)CC3)c2O1` belongs -1.19; to `COc1ccc2[nH]cc(/C=C(/C#N)S(=O)(=O)c3ccccc3)c2c1`, -3.31 (active); to `CCOc1ccc(/C=N/OCC(=O)NCc2cccs2)cc1`, 0.26.
Regarding `Cc1nn(Cc2ccccc2)c2c1C(c1ccccc1)C(C#N)=C(N)O2` (stereo not drawn), the z-score was -3.32 (active).
For `CC(=O)c1c(O)cc2n(c1=O)-c1ccc(Cl)cc1C2(C)C`, the z-score is -0.76.
To `Cc1ccccc1OCC(=O)Nc1ccc(N2CCN(C(=O)C(C)C)CC2)c(Cl)c1` belongs -3.97 (active); to `COC(=O)c1cc(NC(=O)Cc2ccccc2[N+](=O)[O-])ccc1Cl`, -0.53; to `Cc1nc(-c2ccccc2)sc1C(=O)/C=C/c1ccccc1`, -0.6.
To `C/C(=N\N=C(N)N)c1ccc(Cl)cc1` belongs -0.37; to `O=C(N/N=C/c1cccc([N+](=O)[O-])c1)C1CC(=O)N(c2ccc(Br)cc2)C1` (stereo not drawn), 0.31.
For `CC(C)C(=O)Nc1ccc2c3c(cccc13)CC2`, the z-score is -0.27.
For the compound `COc1ccc(N(CC(=O)N/N=C/c2cccc3c2OCCO3)S(=O)(=O)c2ccc(NC(C)=O)cc2)cc1`, the z-score is -3.71 (active).
For `CCc1ccc(NC(=O)c2ccc(Cn3cc([N+](=O)[O-])cn3)cc2)cc1`, the z-score is -0.1.
As for `Cc1ccccc1-c1nnc(SCC(=O)NCc2ccc3c(c2)OCO3)n1C`, the z-score was 0.49.
For `CCc1ccc(Oc2coc3cc(OC(=O)c4cc5ccccc5oc4=O)ccc3c2=O)cc1`, the z-score was -2.06.
To `COc1ccc(/C=N/N=C/c2c[nH]c(=O)c(C#N)c2Nc2ccccc2)cc1` belongs 0.79; to `Cc1ccc(-n2c(SCC(=O)NCc3ccc4c(c3)OCO4)nnc2-c2cccnc2)c(C)c1`, -4.03 (active); to `Cc1cccc(NC(=O)COc2ccccc2C)n1`, 0.47.
`C=CCn1c(CSc2nc3ccccc3s2)nnc1SCC(=O)NCc1ccco1`: the z-score was 0.84.
To `N#Cc1c(NC(=O)CCCN2C(=O)c3ccccc3C2=O)oc(-c2ccccc2)c1-c1ccccc1` belongs -3.57 (active); to `Cc1cc(C)c(C2C3=C(Nc4c2c(C)nn4-c2ccccn2)c2ccccc2C3=O)c(C)c1` (stereo not drawn), 1.27.
On to `N#CC1=C(N)N(c2ccccc2)C2=C(C(=O)CCC2)C1c1ccccc1` (stereo not drawn), for which the z-score is -0.02.
To `COc1ccc(Br)cc1CN(C)CC(=O)Nc1cc([N+](=O)[O-])ccc1OC` belongs -1.86.
